# Inconclusive results are not listed. Activity calls are given as the source filed them. How the source made its calls, unless noted: active means hit-call score of the fitted dose curve at least 0.9, where 1 is the maximum; inconclusive means response in the unintended direction; inactive means score below 0.9.
# Experiments:
# [1] = biological target: rat Gamma-Aminobutyric Acid Type A Receptor, Non-Selective (GABAR-NonSelective), Gabra1 (gene 29705) (UniProt P62813); assay: NVS_LGIC_rGABAR_NonSelective: NovaScreen (NVS) Ligand-Gated Ion Channel Assay for rat Gamma-Aminobutyric Acid Type A Receptor, Non-Selective (GABAR-NonSelective) (AID 2283326)
# rat Gamma-Aminobutyric Acid Type A Receptor, Non-Selective (GABAR-NonSelective), Gabra1 (gene 29705), sequence (P62813 whole entry, looked up): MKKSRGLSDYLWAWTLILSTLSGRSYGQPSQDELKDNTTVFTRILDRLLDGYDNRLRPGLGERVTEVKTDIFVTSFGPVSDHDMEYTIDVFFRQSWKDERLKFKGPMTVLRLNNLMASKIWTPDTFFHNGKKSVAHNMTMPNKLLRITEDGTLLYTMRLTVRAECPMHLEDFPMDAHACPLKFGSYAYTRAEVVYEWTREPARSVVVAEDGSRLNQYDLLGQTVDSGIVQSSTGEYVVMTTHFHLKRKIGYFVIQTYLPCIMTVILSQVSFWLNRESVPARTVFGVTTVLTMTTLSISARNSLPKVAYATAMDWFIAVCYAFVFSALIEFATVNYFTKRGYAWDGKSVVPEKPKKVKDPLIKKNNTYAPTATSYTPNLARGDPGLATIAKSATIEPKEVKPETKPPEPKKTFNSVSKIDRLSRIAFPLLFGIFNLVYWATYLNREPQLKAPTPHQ
# Summary of the method: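 Radioligand displacement on rat whole-brain extract, 1 h, filter scintillation readout; signal loss fitted versus DMSO. Primary screen in duplicate at 25 uM; hits (e.g. ≥30% inhibition) retested in concentration-response up to 50 uM.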
# [2] = biological target: rat Glutamate, NMDA Agonist Site (GluNMDA), Grin1 (gene 24408) (UniProt P35439); assay: NVS_LGIC_rGluNMDA_Agonist: NovaScreen (NVS) Ligand-Gated Ion Channel Assay for rat Glutamate, NMDA Agonist Site (GluNMDA) (AID 2283327)
# Summary of the method: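 Rat forebrain membranes, radioligand binding in the agonist-site protocol; 1 h after dosing; filter-based scintillation counting. Single-concentration duplicate screen at 25 uM, then concentration-response up to 50 uM for actives; gain-of-signal vs DMSO.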
# [3] = biological target: rat Oxytocin Receptor (OXT), Oxtr (gene 25342) (UniProt P70536); assay: NVS_GPCR_rOXT: NovaScreen (NVS) G Protein-Coupled Receptor Assay for rat Oxytocin Receptor (OXT) (AID 2283330)
# rat Oxytocin Receptor (OXT), Oxtr (gene 25342), sequence (P70536 whole entry, looked up): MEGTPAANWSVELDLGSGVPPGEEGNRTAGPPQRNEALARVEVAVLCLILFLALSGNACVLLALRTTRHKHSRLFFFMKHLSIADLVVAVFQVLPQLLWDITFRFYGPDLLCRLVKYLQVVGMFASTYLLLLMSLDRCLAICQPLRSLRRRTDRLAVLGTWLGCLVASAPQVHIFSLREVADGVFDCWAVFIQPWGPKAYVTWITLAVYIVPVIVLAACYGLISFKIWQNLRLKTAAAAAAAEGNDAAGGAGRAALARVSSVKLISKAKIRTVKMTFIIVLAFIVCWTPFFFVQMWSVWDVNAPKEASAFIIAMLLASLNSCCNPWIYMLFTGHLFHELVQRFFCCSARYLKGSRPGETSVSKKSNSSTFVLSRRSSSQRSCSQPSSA
# Summary of the method: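 Radioligand displacement on rat uterine membranes, 1 h incubation, filter-based scintillation counting. Chemicals were screened in duplicate at 25 uM, and those passing threshold were retested in concentration-response up to 50 uM. Loss of binding was fitted versus DMSO.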
# [4] = biological target: Glutamate receptor ionotropic, kainate 1 (Rattus norvegicus) (UniProt P22756); assay: NVS_IC_rKAR: NovaScreen (NVS) Ion Channel Assay for rat Kainic Acid Receptors (KAR) (AID 2283334; active means hit-call score of the fitted dose curve at least 0.9, where 1 is the maximum; inactive means score below 0.9)
# Glutamate receptor ionotropic, kainate 1 (Rattus norvegicus), sequence (P22756 whole entry, looked up): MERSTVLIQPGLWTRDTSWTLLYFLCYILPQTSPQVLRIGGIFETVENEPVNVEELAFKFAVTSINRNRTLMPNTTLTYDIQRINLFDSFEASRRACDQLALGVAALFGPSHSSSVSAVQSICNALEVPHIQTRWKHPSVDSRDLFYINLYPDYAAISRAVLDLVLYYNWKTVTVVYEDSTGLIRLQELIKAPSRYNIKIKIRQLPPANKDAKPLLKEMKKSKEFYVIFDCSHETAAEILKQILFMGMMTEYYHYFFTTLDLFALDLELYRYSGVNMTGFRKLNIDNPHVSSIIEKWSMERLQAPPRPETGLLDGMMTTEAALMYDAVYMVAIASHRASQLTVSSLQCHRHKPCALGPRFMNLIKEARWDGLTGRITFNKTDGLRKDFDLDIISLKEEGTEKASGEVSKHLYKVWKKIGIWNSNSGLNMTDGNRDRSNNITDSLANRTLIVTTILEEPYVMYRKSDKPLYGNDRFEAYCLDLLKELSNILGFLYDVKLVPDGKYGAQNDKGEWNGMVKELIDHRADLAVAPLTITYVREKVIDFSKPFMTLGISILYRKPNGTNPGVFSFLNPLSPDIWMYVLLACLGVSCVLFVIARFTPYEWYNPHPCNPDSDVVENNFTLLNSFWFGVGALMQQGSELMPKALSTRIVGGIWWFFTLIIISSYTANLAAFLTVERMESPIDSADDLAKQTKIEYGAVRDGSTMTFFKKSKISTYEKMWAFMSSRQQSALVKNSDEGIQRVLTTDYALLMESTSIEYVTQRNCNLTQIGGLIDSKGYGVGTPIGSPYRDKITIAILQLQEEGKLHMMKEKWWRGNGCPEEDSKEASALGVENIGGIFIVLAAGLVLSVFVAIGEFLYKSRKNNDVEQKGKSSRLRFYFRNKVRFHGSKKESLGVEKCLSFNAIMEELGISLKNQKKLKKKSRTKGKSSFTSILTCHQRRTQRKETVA
# Summary of the method: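 Radioligand displacement binding using rat forebrain membranes, 1 h incubation, filter-based scintillation counting. Screened in duplicate at 25 uM, with actives retested in concentration-response up to 50 uM; fitted against DMSO.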
compound,measurement,setting,value
COC(=O)NS(=O)(=O)c1ccc(N)cc1,outcome,[1],inactive
COC(=O)c1c(C(F)F)nc(C(F)(F)F)c(C2=NCCS2)c1CC(C)C,outcome,[1],inactive
CN=C=S,outcome,[2],inactive
CC(C)N1C(=O)c2ccccc2NS1(=O)=O,outcome,[2],inactive
O=P(O)(O)CCCl,outcome,[3],inactive
CC(C)NC(=O)N1CC(=O)N(c2cc(Cl)cc(Cl)c2)C1=O,outcome,[3],inactive
CO/N=C(/C1=NOCCO1)c1ccccc1Oc1ncnc(Oc2ccccc2Cl)c1F,outcome,[4],inactive
